# Source: PubChem
# The sample as a whole holds a higher share of hits than the screen did.
# 12-LOX inh – Primary qHTS assay for inhibitors of human arachidonate 12S-lipoxygenase (ALOX12): Round 2; Potency, µM (titrated, usually from 108 µM), for inactives: at the top dose activity change, negative = inhibition, actives largely listed as inhibitors; purified 12hLO, xylenol orange hydroperoxide absorbance; 580,000 tested, 1.1% active; Polyunsaturated fatty acid lipoxygenase ALOX12 (Homo sapiens), P18054; also: potency is read from the fitted curve at half-maximal effect
# Target sequence (P18054 whole entry, looked up): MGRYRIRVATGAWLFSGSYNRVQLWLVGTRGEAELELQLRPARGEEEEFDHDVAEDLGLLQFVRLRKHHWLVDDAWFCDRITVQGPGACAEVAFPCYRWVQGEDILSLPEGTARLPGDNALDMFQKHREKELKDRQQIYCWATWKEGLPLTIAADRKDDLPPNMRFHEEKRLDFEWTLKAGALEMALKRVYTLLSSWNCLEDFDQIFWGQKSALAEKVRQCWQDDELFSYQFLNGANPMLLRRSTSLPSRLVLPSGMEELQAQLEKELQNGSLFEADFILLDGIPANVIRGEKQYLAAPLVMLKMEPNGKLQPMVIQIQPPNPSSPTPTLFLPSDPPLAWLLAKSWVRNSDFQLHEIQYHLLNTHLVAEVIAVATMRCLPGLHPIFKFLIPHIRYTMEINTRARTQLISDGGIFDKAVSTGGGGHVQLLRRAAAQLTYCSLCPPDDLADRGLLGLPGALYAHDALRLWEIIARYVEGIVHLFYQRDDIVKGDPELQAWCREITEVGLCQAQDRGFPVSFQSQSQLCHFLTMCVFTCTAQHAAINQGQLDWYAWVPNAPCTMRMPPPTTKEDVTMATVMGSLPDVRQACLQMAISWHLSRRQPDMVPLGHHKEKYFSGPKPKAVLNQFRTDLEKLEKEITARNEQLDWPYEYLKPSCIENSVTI
#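 Purified human 12hLO at 150 nM in 25 mM Hepes, 0.01% Triton X-100, pH 7.0, preincubated 15 min at room temperature with compound. Reaction started with 40 uM arachidonic acid, 30 min at room temperature. Hydroperoxide measured by Fe-xylenol orange, 573/405 nm absorbance ratio.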
# HT1080 IDH1KD tx – qHTS for induction of synthetic lethality in tumor cells producing 2HG: qHTS for the HT-1080-IDH1KD cell line; HT-1080 IDH1 knockdown viability, ATP luminescence, 48 h; Potency, µM (doses to about 46.1 µM), inactives show top-dose activity, negative = toxicity, hits mostly cytotoxic; 360,000 tested, 2% active; AID 686971, 2013;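 also: potency is read from the fitted curve at half-maximal effect; 0% = DMSO wells and -100% = cell-free medium wells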
#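 HT-1080-IDH1KD cells (IDH1 knocked down), 750/well in RPMI with 5% FBS, treated with compound 48 h at 37 degrees C. Viability by CellTiter-Glo luminescence, normalised to DMSO and no-cell wells; concentration-response curves classed.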
# IL-1B inflam inh – qHTS for Inhibitors of Inflammasome Signaling: IL-1-beta AlphaLISA Primary Screen; AID 743279, 2014; 360,000 tested, 4.7% active; activity change, % at 57.5 µM; THP-1 LPS/ATP IL-1B secretion, AlphaLISA, 16 h; hits give low values; in the data active = activity change below about -50%; inconclusive = mostly about -30% to -49%
#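 Secreted IL-1B measured by AlphaLISA bead assay after 16 h compound exposure of THP-1 cells; compounds (final up to 57.5 uM) added 1 h before LPS (250 ng/mL) and ATP (1.25 mM) stimulation; lower signal means less secretion.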
# DT40 TDP1 no CPT – qHTS for Inhibitors of human tyrosyl-DNA phosphodiesterase 1 (TDP1): qHTS in cells in absence of CPT | DT40 Tdp1-/- hTDP1 cells, no CPT, ATP luminescence, 48 h | Potency, µM (titrated, usually from 46.2 µM), for inactives: at the highest dose activity change, negative = growth inhibition, actives largely listed as inhibitors | 420,000 tested, 15% active; also: potency is read from the fitted curve at half-maximal effect; nearly all actives have a fitted effect of over 55% in size
#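 Readout: luminescence from CellTiter-Glo after 30 min in the dark at RT. Cells: DT40 Tdp1-/- with stable hTDP1, 400/well. Exposure: compounds alone, ≥48 hr, 37 °C.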
# HT1080-NT tox – qHTS for induction of synthetic lethality in tumor cells producing 2HG: qHTS for the HT-1080-NT fibrosarcoma cell line; Potency, µM (top dose mostly 46.1 µM), for the others: at the highest dose activity, negative = less viability, hits mostly cytotoxic; HT-1080-NT fibrosarcoma viability, CellTiter-Glo ATP luminescence, 48 h; 360,000 tested, 1.6% active; AID 686970, 2013;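 also: NT is the 2HG producing partner of a matched IDH1 knockdown line; potency is read from the fitted curve at half-maximal effect; 0% = DMSO-treated cells and -100% = media-only wells without cells; nearly all actives have a fitted effect of over 55% in size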
#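 Toxicity toward the 2HG-producing NT line was scored as %Activity, normalised to DMSO and no-cell wells, from CellTiter-Glo luminescence after 48 hours' treatment.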
# DT40 TDP1 CPT – qHTS for Inhibitors of human tyrosyl-DNA phosphodiesterase 1 (TDP1): qHTS in cells in presence of CPT | chicken DT40 Tdp1-/-;hTDP1 cells + 20 nM CPT, ATP luminescence, 48 h | Potency, µM (doses to about 46.2 µM), inactives show top-dose activity change, negative = growth inhibition, most hits filed as inhibitors | 420,000 tested, 12% active; also: potency is read from the fitted curve at half-maximal effect; nearly all actives have a fitted effect of over 55% in size
#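 Chicken DT40 Tdp1-/- cells complemented with human TDP1, 400 cells/well, exposed to compounds plus 20 nM camptothecin for at least 48 h at 37 C; viability read as ATP content by CellTiter-Glo luminescence.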
# Active calls of the source: *; u = inconclusive; x = no result given; ! = not confirmed by another sample; [ ] = remark or other dose. Unless noted, calls follow the shape of the dose curve; as a rule, active = well fitted curve in the direction sought with a large enough effect; inconclusive = small, poorly fitted or top-dose-only effect, or another doubt; inactive = no such curve, though single readings can be large; an effect the other way counts as inactive or inconclusive. Unless noted, % is scaled to controls: 0 for no effect and ±100 for the full control effect.
SMILES,12-LOX inh,HT1080 IDH1KD tx,IL-1B inflam inh,DT40 TDP1 no CPT,HT1080-NT tox,DT40 TDP1 CPT
COc1ccc(N2C(=O)NC(=O)/C(=C\c3ccccc3[N+](=O)[O-])C2=O)cc1,u,-5.1%,5.6,-10.6%,2.3%,-19.5%
CC(C)CN1Cc2cc(-c3ccccc3)ccc2-n2nncc2C1,-41.6%,-6.0%,u,u,-2.1%,u
Cc1[nH]n(-c2ccccc2)c(=O)c1C(c1ccc([N+](=O)[O-])cc1)c1c(C)[nH]n(-c2ccccc2)c1=O,x,5.2%,-12.8,u,-0.2%,16.4µM*
CCCCNC(C)(C)[P+](=O)O,x,x,x,6.5%,x,-3.7%
COc1ccc(S(=O)(=O)NC[C@H]2C[C@@H]3CCN2C[C@@H]3CN2CCC(Cc3ccccc3)CC2)cc1,20µM*,x,x,x,x,x
COC(=O)C1=C(c2ccc(F)cc2OCc2ccccc2)C[C@@H]2CC[C@H]1N2C(=O)NCc1ccccc1,0.1%,-12.1%,u,u,-24.8%,u
NS(=O)(=O)c1ccc(N=Nc2c(O)[nH]c(=S)[nH]c2=O)cc1,39.8µM*,13.3%,22.7,-5.4%,2.6%,1.6%
COc1cccc(C(=O)c2c(N)c(-c3nc(-c4ccccc4)cs3)c3ccccn23)c1,-23.6%,x,x,20.6µM*,x,u
Cc1ccc(NC(=O)CN2C(=O)CN=C(c3ccccc3)c3ccccc32)cc1Cl,u,x,x,u,x,23.1µM*
O=[S+]1([O-])NCC2(CCN(Cc3ccoc3)C2)Oc2ncccc21 (stereo not drawn),-0.1%[6.33 µM],x,x,x,x,x
CN(C)C(=O)C(CCN1CCC(O)(c2ccc(Cl)cc2)CC1)(c1ccccc1)c1ccccc1,u,8.2µM*,-58.6*,5.17µM*!,18.4µM*,8.2µM*
C[C@H](CO)N1C[C@H](C)[C@@H](CN(C)S(=O)(=O)c2cccs2)Oc2ccc(NC(=O)Nc3ccc4c(c3)OCO4)cc2C1=O,u,-5.7%,u,18.4µM*,-0.3%,20.6µM*
O=C(CCC1CCCC1)c1c(O)c2ccccc2oc1=O,23.2%,-1.2%,-10.9,4.11µM*,-1.2%,5.17µM*
O=c1[nH]c(=O)n(-c2ccc(F)cc2)c(O)c1/C=C1\C=Nc2ccccc21,-8.5%,-3.5%,13.2,1.2%,-3.9%,2.8%
Cc1ccccc1-c1ccc2n(c1=O)C[C@H]1C[C@@H]2CN(C(=O)NC2CCCCC2)C1,100.0%[176 µM],x,x,x,x,x
CN(C)C(=S)SSC(=S)N(C)C,u,u,24.1,0.146µM*,u,0.146µM*
O=c1c2ccccc2nc(/C=C\c2cccc(Br)c2)n1-c1ccc(O)cc1,-20.7%,x,x,u,x,u
COc1ccc(OC)c(N2C(=O)NC(=O)/C(=C\c3ccc([N+](=O)[O-])s3)C2=O)c1,u,-18.0%,u,u,-13.2%,16.4µM*
CN1Cc2ccccc2-n2ccnc2C12CCN(C(=O)Cc1ccc(Cl)cc1)CC2,23.0%,x,x,x,x,x
CC/C=C/CC(=O)N[C@@H](c1ccccc1)[C@@H](O)C(=O)O[C@H]1C[C@@]2(O)[C@@H](OC(=O)c3ccccc3)C3[C@](C)(C(=O)[C@H](OC(C)=O)C(=C1C)C2(C)C)[C@@H](O)C[C@H]1OC[C@@]31OC(C)=O (stereo partly drawn),-2.0%,0.0052µM*,15.0,0.184µM*,0.0411µM*,0.0206µM*
CCCC1CCC(NC(C)C)CC1 (stereo not drawn),26.1%,x,x,x,x,x
O=[N+]([O-])c1c(Cl)cccc1-c1c[nH]cc1Cl,u,x,x,15µM*,x,21.1µM*
N#CC1c2ccccc2-n2nncc2CN1C(=O)CCc1ccccc1 (stereo not drawn),1.0%,1.5%,-4.4,10.3µM*,3.9%,14.6µM*
CC(C)(C)NC(=O)NC(=O)CN1CC=C(c2ccccc2)CC1,35.9%,-1.5%,-5.2,13µM*,-3.4%,16.4µM*
CN(C[C@H](Cc1ccccc1)N(C[C@H](Cc1ccccc1)N(CCC(C)(C)C)N=O)N=O)N=O,3.7%,-3.1%,-1.3,u,-3.0%,18.4µM*
SMILES,12-LOX inh,HT1080 IDH1KD tx,IL-1B inflam inh,DT40 TDP1 no CPT,HT1080-NT tox,DT40 TDP1 CPT
CC(C)COP(=O)(OCC(C)C)C(Nc1ccccc1)c1ccccc1 (stereo not drawn),u,u,-57.5*,u,18.4µM*,u
O=C(Cc1ccccc1)N1CCN(Cc2cccc(Cl)c2)CC1,u,u,-6.2,-16.4%,9.2%,-3.3%
COc1cc2c3cc1Oc1cc(ccc1O)C[C@@H]1c4c(cc(OC)c(O)c4Oc4ccc(cc4)C[C@H]3N(C)CC2)CCN1C,u,8.2%,17.6,4.61µM*,11.0%,4.11µM*
COc1cccc2c1cc([N+](=O)[O-])c1c(C(=O)O)cc3c(c12)OCO3,13.8%,-7.0%,-58.2*,11.6µM*!,0.7%,18.4µM*!
c1ccc(CN2C[C@H](c3ccc4c(c3)OCO4)[C@@H]3[C@H]2C2CCN3CC2)nc1,86.8%,x,x,x,x,x
CCCCCn1c(=O)c(C(=O)NCc2ccncc2)c(O)c2ccccc21,13.1%,-29.3%,91.8,u,-19.4%,u
CC(C)(O)c1cn(C[C@H]2CC3CCN2C[C@@H]3C(=O)Nc2nccs2)nn1 (stereo partly drawn),4.9%[176 µM],x,x,x,x,x
CCCCCCn1c(=O)c(C(=O)Nc2ncccc2O)c(O)c2ccccc21,11.8%,-3.5%,9.8,5.17µM*,5.4%,5.17µM*
